The panel holds about 83,000 compounds, 20% with a hit somewhere; the sample as a whole holds those more often.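 The test compound was applied at a single concentration to cells in 96-well plates for 48 hours, and percent growth was recorded.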 Unmarked numbers belong to inactive results. Activity calls are given as the source filed them. The calls were made as follows: active = growth percent below 10; inactive = the rest.

Among the test systems are BT-549 breast; MDA-MB-435 melanoma; SW-620 colon; MCF7 breast; HCT-116 colon; HCC-2998 colon; KM12 colon.
Experiment in all cases: NCI-60 one-dose screen, 48 h (100 = growth as untreated, 0 = no growth, -100 = all killed)
Conditions in all cases: 10 µM unless noted

As to `CC(=O)ON1CCCC(P(=O)(OCOC(=O)C(C)(C)C)OCOC(=O)C(C)(C)C)C1=O` (stereo not drawn), the growth is -1.15% (active) with BT-549 breast; 27% with MDA-MB-435 melanoma; 16.5% with SW-620 colon; -1.76% (active) with MCF7 breast; 0.623% (active) in the test on HCT-116 colon; -36.8% (active) in the test with HCC-2998 colon.
As for `Nc1c(C(=O)Nc2ccccn2)sc2nc3c(cc12)C(=O)CCC3`, the growth was 53.5% in the test with BT-549 breast; -42.9% (active) in the test on MDA-MB-435 melanoma; 23.7% with SW-620 colon; 22% in the test with MCF7 breast; 26.3% with HCT-116 colon; 49.3% with HCC-2998 colon.
For `O=C(/C(=C/c1ccc([N+](=O)[O-])cc1)SCc1ccccc1)c1ccc(Cl)cc1`, the growth in the test with BT-549 breast was 89.2%; in the test on MDA-MB-435 melanoma, 85.7%; in the test on SW-620 colon, 4.23% (active); in the test with MCF7 breast, 7.72% (active); in the test with HCT-116 colon it was 30.5%; in the test with HCC-2998 colon, 97.3%.
`Cn1c2ccccc2c2c(OC(=O)c3ccccc3)c3c(nc21)-c1ccccc1C3`: the growth with BT-549 breast was 94%; in the test with MDA-MB-435 melanoma, 104%; with SW-620 colon, 105%; in the test with MCF7 breast it was 72.7%; with HCT-116 colon it was 95.9%; with HCC-2998 colon, 106%.
With `Nc1ccc(C2=NN(C(=O)c3cc(-c4ccc(Cl)cc4)nc4ccccc34)C(c3ccc(Cl)cc3)C2)cc1` (stereo not drawn), the growth in the test with BT-549 breast was 52.3%; in the test with MDA-MB-435 melanoma, -23.1% (active); with SW-620 colon it was 29.6%; in the test on MCF7 breast, 14.8%; in the test with HCT-116 colon, 23%; in the test with HCC-2998 colon, 62.9%.
`O=C(O)COc1ccc2c(=O)c3sc4c(=O)c5ccccc5c(=O)c4c3c(=O)c2c1`: the growth was -97% (active) in the test on BT-549 breast; -88.6% (active) in the test with MDA-MB-435 melanoma; 10.1% in the test with SW-620 colon; -57% (active) in the test with MCF7 breast; 24.9% in the test on HCT-116 colon; -21.1% (active) with HCC-2998 colon. Moreover, the growth with KM12 colon was 51.5%.
On to `C#C[C@@]1(O)[C@@H](CO)O[C@@H](n2cc(Cl)c3c(N)ncnc32)[C@@H]1O`, for which the growth was -32.9% (active) in the test on BT-549 breast; -12.3% (active) with MDA-MB-435 melanoma; 2.67% (active) in the test with SW-620 colon; -40.6% (active) in the test on MCF7 breast; 4.58% (active) with HCT-116 colon; -33.8% (active) with HCC-2998 colon.
As to `N#Cc1c(-c2ccc(Cl)cc2)cc(-c2cc3ccccc3o2)nc1SCC(=O)c1ccc(Cl)cc1`, the growth was 112% in the test on BT-549 breast; 104% in the test on MDA-MB-435 melanoma; 94.2% with SW-620 colon; 112% in the test on MCF7 breast; 94.1% with HCT-116 colon; 102% with HCC-2998 colon. For the same molecule, in the test with KM12 colon, the growth is 94.9%.
With `Cc1c(O)c(=O)ccn1-c1nc2ccccc2s1`, the growth in the test on BT-549 breast was 93.4%; in the test on MDA-MB-435 melanoma it was 99.7%; in the test on SW-620 colon it was 94.9%; with MCF7 breast it was 98.6%; in the test with HCT-116 colon it was 95.8%; in the test with HCC-2998 colon, 114%.
`COc1ccc(-c2nc(C#N)c(NCC(c3ccc(Cl)cc3)N3CCCCC3)o2)cc1` (stereo not drawn): the growth was 106% in the test on BT-549 breast; 77.1% with MDA-MB-435 melanoma; 97.5% in the test with SW-620 colon; 80.6% with MCF7 breast; 80.5% with HCT-116 colon; 107% with HCC-2998 colon. In addition, in the test on KM12 colon, the growth is 84.9%.
Consider `COC(=O)c1nc(-c2ccccc2)oc1S(=O)(=O)n1nc(C)cc1N`, for which the growth with BT-549 breast is 69.8%; with MDA-MB-435 melanoma, 79.6%; in the test with SW-620 colon it was 6.13% (active); in the test with MCF7 breast it was 60.2%; in the test with HCT-116 colon it was 67.9%; in the test on HCC-2998 colon, 115%.
Consider `C/C(=N\NC(=O)c1ccncc1)c1ccc(N)cc1`, for which the growth in the test on BT-549 breast is 93.2%; in the test on MDA-MB-435 melanoma, 102%; in the test on SW-620 colon, 101%; in the test with MCF7 breast, 95.9%; in the test on HCT-116 colon, 99.6%; in the test on HCC-2998 colon it was 106%.
As to `CN1CC=C(c2cc(NC(=O)Nc3ccc(Oc4ccnc(NC(=O)C5CC5)c4)c(F)c3)cc(C(F)(F)F)c2)CC1`, the growth with BT-549 breast is -11.2% (active); in the test with MDA-MB-435 melanoma, -12.4% (active); in the test with SW-620 colon, -0.0556% (active); in the test with MCF7 breast, -17.1% (active); in the test with HCT-116 colon, -10.7% (active); with HCC-2998 colon, 11.8%.
On to `COc1ccc(OCC(=O)OC(C)C)cc1`, for which the growth with BT-549 breast was 109%; with MDA-MB-435 melanoma it was 101%; in the test with SW-620 colon, 94.4%; in the test on MCF7 breast, 93.8%; with HCT-116 colon it was 114%; in the test on HCC-2998 colon, 103%.
On to `CCOc1ccc(C2N(c3cc(OC)c(OC)c(OC)c3)C(=O)C2(F)F)cc1` (stereo not drawn), for which the growth is 44.2% in the test with BT-549 breast; 16.8% in the test on MDA-MB-435 melanoma; 25.5% with SW-620 colon; 17.2% with MCF7 breast; 8.92% (active) in the test on HCT-116 colon; 81.7% in the test with HCC-2998 colon.
Consider `CCCNc1nc(C)[nH]c(=O)c1S`, for which the growth with BT-549 breast was 113%; in the test on MDA-MB-435 melanoma, 105%; in the test with SW-620 colon it was 121%; in the test on MCF7 breast it was 111%; in the test with HCT-116 colon, 108%; in the test on HCC-2998 colon it was 112%.
As for `O=C(Nc1ccc(N=Cc2ccccc2O)cc1)NC1C=c2ccccc2=CC1` (stereo not drawn), the growth in the test with BT-549 breast is 86.6%; in the test on MDA-MB-435 melanoma it was 104%; in the test with SW-620 colon, 105%; in the test on MCF7 breast it was 92.6%; in the test on HCT-116 colon, 104%; with HCC-2998 colon it was 100%.
On to `Cc1ccc(C(=O)O)o1`, for which the growth in the test on BT-549 breast is 97.9%; in the test with MDA-MB-435 melanoma, 108%; in the test on SW-620 colon, 107%; with MCF7 breast, 105%; in the test on HCT-116 colon, 96.1%; with HCC-2998 colon it was 102%. For the same molecule, the growth in the test on KM12 colon was 96.9%.
Consider `COC(=O)/C=C1\SC(=Nc2ccc(F)cc2)N(CCc2c[nH]c3ccccc23)C1=O`, for which the growth in the test with BT-549 breast is 88.4%; in the test on MDA-MB-435 melanoma, 114%; with SW-620 colon it was 106%; in the test on MCF7 breast it was 74.9%; in the test on HCT-116 colon, 87.8%; with HCC-2998 colon it was 102%.

The record behind these values is PubChem BioAssay (NCI).
